In publication PMC5540273 (PLoS ONE, 2017):

Columns and labels:
Conditions in all cases: concentration: 1 μM, replicates: in singlicate; n = 1
[1] = tested on: MET
[2] = tested on: T1, MINK
T1 construct: gene MINK1

[3] = tested on: MKK7
[4] = tested on: MKNK1
[5] = tested on: MKNK2
[6] = tested on: T2, MLCK
T2 construct: gene MYLK3

[7] = tested on: T3, MLK1
T3 construct: gene MAP3K9

[8] = tested on: MLK2
[9] = tested on: MLK3
[10] = tested on: MRCKA
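Further: KINOMEscan kinase panel screen.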

Compound | %Inh [1] [%] | %Inh [2] [%] | %Inh [3] [%] | %Inh [4] [%] | %Inh [5] [%] | %Inh [6] [%] | %Inh [7] [%] | %Inh [8] [%] | %Inh [9] [%] | %Inh [10] [%]
COc1cccc(-n2cnc3c(N)ncnc32)c1 [SKF-97416] | 0 | 22 | 30 | 0 | 31 | 5 | 2 | 0 | 0 | 13
O=C(NCc1cccs1)c1cc(C(=O)c2c(Cl)cccc2Cl)c[nH]1 [GW823670] | 5 | 0 | 0 | 0 | 0 | 0 | 10 | 13 | 0 | 0
Nc1ncnc2c1ncn2-c1cccc2ccccc12 [SKF-97184] | 0 | 12 | 0 | 0 | 0 | 0 | 0 | 19 | 0 | 0
CCC(=O)c1c(-c2ccccc2)c2cc(Cl)ccc2c(=O)n1Cc1cc(C(=O)NC2CC2)n(C)n1 | 0 | 0 | 25 | 0 | 11 | 5 | 0 | 15 | 0 | 8
